Results reported in PubChem BioAssay AID1159580 (chemical genetic matrix, 2015).
The campaign covered roughly 5,500 compounds. About 2,000 (36%) were called active. Inconclusive results (about 18%) are left out. The list shows a part of the results. A number with no mark means an inactive call. Rule as the data show it: active = normalized growth mostly below about 0.91 (no sharp cut-off); inconclusive = no clear call, values can overlap the other calls; inactive = mostly above about 0.92.

Experiment: chemical genetic growth profiling, strain panel (AID 1159580);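 also: tested at 20 µM; growth read once vehicle control cultures reached saturation at 30 °C; 1 = growth at the plate median or of vehicle wells; lower values mean less growth of the strain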
Conditions: S. cerevisiae deletion strains, growth OD
[1] = locus YAL013W, strain DEP1, active compounds read low
[2] = locus YAL040C, strain CLN3, active compounds read low
[3] = locus YCL061C, strain MRC1 (second series), active compounds read low
[4] = locus YDR363W, strain ESC2, active compounds read low
[5] = locus YER002W, strain NOP16, active compounds read low
[6] = locus YGR078C, strain PAC10, active compounds read low
[7] = locus YMR263W, strain SAP30, active compounds read low
[8] = locus YMR307W, strain GAS1, active compounds read low
[9] = locus YNL175C, strain NOP13, active compounds read low
[10] = locus YNL197C, strain WHI3, active compounds read low
[11] = locus YNL224C, strain SQS1, active compounds read low
[12] = locus YOR083W, strain WHI5 (second series), active compounds read low

## Cc1ccccc1N1CCN(S(=O)(=O)C[C@]23CCC(CC2NC(=O)[C@@H](N)CCS(C)(=O)=O)C3(C)C)CC1 (stereo partly specified)
[1]
  normalized growth: 0.995
[2]
  normalized growth: 1.01
[3]
  normalized growth: 1
[4]
  normalized growth: 1
[5]
  normalized growth: 1.04
[6]
  normalized growth: 0.999
Locus YGR229C, strain SMI1, active compounds read low
  normalized growth: 1
[7]
  normalized growth: 0.995
[8]
  normalized growth: 0.99
[9]
  normalized growth: 1.01
[10]
  normalized growth: 1.01
[11]
  normalized growth: 1.01
Locus YNL322C, strain KRE1, active compounds read low
  normalized growth: 0.99
[12]
  normalized growth: 1.04

## CCCN(CCC)C1Cc2cc(OC)c(OC)cc2C1
[1]
  normalized growth: 0.961
[2]
  normalized growth: 1.05
[3]
  normalized growth: 0.988
[4]
  normalized growth: 0.974
[5]
  normalized growth: 1.04
[7]
  normalized growth: 0.985
[8]
  normalized growth: 0.995
[9]
  normalized growth: 1.02
[10]
  normalized growth: 0.983
[11]
  normalized growth: 0.994
[12]
  normalized growth: 0.995

## Clc1ccc(C(c2ccc(Cl)cc2)n2cc[n+](CC(OCc3ccc(Cl)cc3Cl)c3ccc(Cl)cc3Cl)c2)cc1 (stereo unspecified)
[2]
  normalized growth: 0.071 (active)
[3]
  normalized growth: 0.0506 (active)
[4]
  normalized growth: 0.0687 (active)
[5]
  normalized growth: 1.01
[6]
  normalized growth: 0.0555 (active)
Locus YJR075W, strain HOC1, active compounds read low
  normalized growth: 0.0686 (active)
[8]
  normalized growth: 0.0652 (active)
[9]
  normalized growth: 0.0668 (active)
[10]
  normalized growth: 0.0718 (active)
[11]
  normalized growth: 0.0691 (active)
[12]
  normalized growth: 0.0706 (active)

## Clc1ccc(C(Cn2ccnc2)OCc2ccsc2Cl)c(Cl)c1 (stereo unspecified)
Locus YAL021C, strain ccr4, active compounds read low
  normalized growth: 0.0615 (active)
Locus YAL026C, strain drs2, active compounds read low
  normalized growth: 0.0595 (active)
Locus YAL030W, strain snc1, active compounds read low
  normalized growth: 0.058 (active)
Locus YBL061C, strain skt5, active compounds read low
  normalized growth: 0.0605 (active)
Locus YBR009C, strain hhf1, active compounds read low
  normalized growth: 0.0623 (active)
Locus YBR023C, strain chs3, active compounds read low
  normalized growth: 0.0625 (active)
Locus YBR171W, strain sec66, active compounds read low
  normalized growth: 0.077 (active)
Locus YBR231C, strain swc5, active compounds read low
  normalized growth: 0.0613 (active)
Locus YBR279W, strain paf1, active compounds read low
  normalized growth: 0.0605 (active)
Locus YCL011C, strain gbp2, active compounds read low
  normalized growth: 0.0554 (active)
Locus YCL016C, strain dcc1, active compounds read low
  normalized growth: 0.0612 (active)
Locus YCL061C, strain MRC1, active compounds read low
  normalized growth: 0.0623 (active)
Locus YCL069W, strain vba3, active compounds read low
  normalized growth: 0.0601 (active)
Locus YCR088W, strain abp1, active compounds read low
  normalized growth: 0.0619 (active)
Locus YDL005C, strain med2, active compounds read low
  normalized growth: 0.0727 (active)
Locus YDL040C, strain nat1, active compounds read low
  normalized growth: 0.0591 (active)
Locus YDR001C, strain nth1, active compounds read low
  normalized growth: 0.0593 (active)
Locus YDR069C, strain doa4, active compounds read low
  normalized growth: 0.0605 (active)
Locus YDR137W, strain rgp1, active compounds read low
  normalized growth: 0.0897 (active)
Locus YDR159W, strain sac3, active compounds read low
  normalized growth: 0.0897 (active)
Locus YDR195W, strain ref2
  normalized growth: 0.109 (active)
Locus YDR297W, strain sur2, active compounds read low
  normalized growth: 0.0576 (active)
Locus YDR334W, strain swr1, active compounds read low
  normalized growth: 0.0622 (active)
Locus YDR335W, strain msn5, active compounds read low
  normalized growth: 0.0604 (active)
Locus YDR392W, strain spt3, active compounds read low
  normalized growth: 0.0929 (active)
Locus YEL003W, strain gim4, active compounds read low
  normalized growth: 0.0528 (active)
Locus YEL037C, strain rad23, active compounds read low
  normalized growth: 0.0589 (active)
Locus YEL061C, strain CIN8 (second series), active compounds read low
  normalized growth: 0.0607 (active)
Locus YER015W, strain faa2, active compounds read low
  normalized growth: 0.0602 (active)
Locus YER016W, strain bim1, active compounds read low
  normalized growth: 0.0611 (active)
Locus YER111C, strain swi4, active compounds read low
  normalized growth: 0.0729 (active)
Locus YER155C, strain BEM2 (second series), active compounds read low
  normalized growth: 0.0863 (active)
Locus YFR010W, strain ubp6, active compounds read low
  normalized growth: 0.0638 (active)
Locus YGL167C, strain pmr1, active compounds read low
  normalized growth: 0.0775 (active)
Locus YGL173C, strain kem1, active compounds read low
  normalized growth: 0.0679 (active)
Locus YGL227W, strain vid30, active compounds read low
  normalized growth: 0.0627 (active)
Locus YGL240W, strain doc1, active compounds read low
  normalized growth: 0.0751 (active)
Locus YGL253W, strain hxk2, active compounds read low
  normalized growth: 0.0532 (active)
Locus YHR013C, strain ard1, active compounds read low
  normalized growth: 0.116 (active)
Locus YHR027C, strain rpn1, active compounds read low
  normalized growth: 0.0631 (active)
Locus YHR030C, strain SLT2, active compounds read low
  normalized growth: 0.1 (active)
Locus YHR079C, strain IRE1, active compounds read low
  normalized growth: 0.111 (active)
Locus YHR142W, strain chs7, active compounds read low
  normalized growth: 0.0682 (active)
Locus YJL092W, strain hpr5, active compounds read low
  normalized growth: 0.058 (active)
Locus YJL095W, strain BCK1 (second series), active compounds read low
  normalized growth: 0.0564 (active)
Locus YJL095W, strain BCK1, active compounds read low
  normalized growth: 0.131 (active)
Locus YJL115W, strain asf1, active compounds read low
  normalized growth: 0.0715 (active)
Locus YJL129C, strain trk1, active compounds read low
  normalized growth: 0.0844 (active)
Locus YJL154C, strain vps35, active compounds read low
  normalized growth: 0.0606 (active)
Locus YJL164C, strain tpk1, active compounds read low
  normalized growth: 0.0589 (active)
Locus YJL166W, strain qcr8, active compounds read low
  normalized growth: 0.0614 (active)
Locus YJL187C, strain SWE1, active compounds read low
  normalized growth: 0.058 (active)
Locus YJR066W, strain TOR1, active compounds read low
  normalized growth: -0.00364 (active)
Locus YKL160W, strain elf1, active compounds read low
  normalized growth: 0.0664 (active)
Locus YKR026C, strain gcn3, active compounds read low
  normalized growth: 0.0641 (active)
Locus YKR091W, strain srl3, active compounds read low
  normalized growth: 0.0588 (active)
Locus YLL001W, strain dnm1, active compounds read low
  normalized growth: 0.0592 (active)
Locus YLL026W, active compounds read low
  normalized growth: 0.0585 (active)
Locus YLL041C, strain sdh2, active compounds read low
  normalized growth: 0.0592 (active)
Locus YLR027C, strain aat2, active compounds read low
  normalized growth: 0.0566 (active)
Locus YLR113W, strain HOG1, active compounds read low
  normalized growth: 0.175 (active)
Locus YLR221C, strain rsa3, active compounds read low
  normalized growth: 0.0562 (active)
Locus YLR258W, strain gsy2, active compounds read low
  normalized growth: 0.0592 (active)
Locus YLR262C, strain YPT6 (second series), active compounds read low
  normalized growth: 0.0854 (active)
Locus YLR320W, strain mms22, active compounds read low
  normalized growth: 0.083 (active)
Locus YLR342W, strain FKS1, active compounds read low
  normalized growth: 0.063 (active)
Locus YLR357W, strain rsc2, active compounds read low
  normalized growth: 0.114 (active)
Locus YLR370C, strain arc18, active compounds read low
  normalized growth: 0.0594 (active)
Locus YLR384C, strain iki3, active compounds read low
  normalized growth: 0.0608 (active)
Locus YML120C, strain ndi1, active compounds read low
  normalized growth: 0.0591 (active)
Locus YMR058W, strain fet3, active compounds read low
  normalized growth: 0.0582 (active)
Locus YMR125W, strain sto1, active compounds read low
  normalized growth: 0.0724 (active)
Locus YMR129W, active compounds read low
  normalized growth: 0.057 (active)
Locus YMR205C, strain PFK2, active compounds read low
  normalized growth: 0.0885 (active)
Locus YMR231W, strain pep5, active compounds read low
  normalized growth: 0.0835 (active)
Locus YNL071W, strain lat1, active compounds read low
  normalized growth: 0.0601 (active)
Locus YNL183C, strain NPR1, active compounds read low
  normalized growth: -4.4e-05 (active)
Locus YNL209W, strain ssb2, active compounds read low
  normalized growth: 0.0596 (active)
Locus YNL248C, strain rpa49, active compounds read low
  normalized growth: 0.0715 (active)
Locus YNL322C, strain KRE1 (second series), active compounds read low
  normalized growth: 0.0708 (active)
Locus YNR049C, strain mso1, active compounds read low
  normalized growth: 0.0574 (active)
Locus YOR001W, strain rrp6, active compounds read low
  normalized growth: 0.0652 (active)
Locus YOR070C, strain gyp1, active compounds read low
  normalized growth: 0.0829 (active)
Locus YOR080W, strain dia2, active compounds read low
  normalized growth: 0.0656 (active)
Locus YOR083W, strain WHI5, active compounds read low
  normalized growth: 0.0618 (active)
Locus YOR106W, strain vam3, active compounds read low
  normalized growth: 0.0631 (active)
Locus YOR231W, strain MKK1, active compounds read low
  normalized growth: 0.107 (active)
Locus YOR265W, strain rbl2, active compounds read low
  normalized growth: 0.0575 (active)
Locus YOR270C, strain vph1, active compounds read low
  normalized growth: 0.0903 (active)
Locus YOR290C, strain snf2, active compounds read low
  normalized growth: 0.074 (active)
Locus YPL051W, strain arl3, active compounds read low
  normalized growth: 0.0604 (active)
Locus YPL078C, strain atp4, active compounds read low
  normalized growth: 0.0629 (active)
Locus YPL106C, strain sse1, active compounds read low
  normalized growth: 0.0945 (active)
Locus YPL240C, strain hsp82, active compounds read low
  normalized growth: 0.0568 (active)
Locus YPL256C, strain CLN2, active compounds read low
  normalized growth: 0.133 (active)
